The full list was thinned out, with hits kept by preference.
Dicer processing = inhibitors of Dicer pre-microRNA processing, primary screen, biochemical, cat-ELCCA, chemiluminescence; actives 6% (n = 47,000); cat-ELCCA pre-miR-21 Dicer processing; stronger effect = higher value; z-score at 25 µM; AID 1347074, 2019; Endoribonuclease Dicer (Homo sapiens), Q9UPY3; in the data active = z-score above about 3, passing the limit was not always enough;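 note: plate controls were vehicle for no effect and no enzyme for full effect; higher signal means more uncleaved substrate so more Dicer inhibition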
Target sequence (Q9UPY3 whole entry, looked up): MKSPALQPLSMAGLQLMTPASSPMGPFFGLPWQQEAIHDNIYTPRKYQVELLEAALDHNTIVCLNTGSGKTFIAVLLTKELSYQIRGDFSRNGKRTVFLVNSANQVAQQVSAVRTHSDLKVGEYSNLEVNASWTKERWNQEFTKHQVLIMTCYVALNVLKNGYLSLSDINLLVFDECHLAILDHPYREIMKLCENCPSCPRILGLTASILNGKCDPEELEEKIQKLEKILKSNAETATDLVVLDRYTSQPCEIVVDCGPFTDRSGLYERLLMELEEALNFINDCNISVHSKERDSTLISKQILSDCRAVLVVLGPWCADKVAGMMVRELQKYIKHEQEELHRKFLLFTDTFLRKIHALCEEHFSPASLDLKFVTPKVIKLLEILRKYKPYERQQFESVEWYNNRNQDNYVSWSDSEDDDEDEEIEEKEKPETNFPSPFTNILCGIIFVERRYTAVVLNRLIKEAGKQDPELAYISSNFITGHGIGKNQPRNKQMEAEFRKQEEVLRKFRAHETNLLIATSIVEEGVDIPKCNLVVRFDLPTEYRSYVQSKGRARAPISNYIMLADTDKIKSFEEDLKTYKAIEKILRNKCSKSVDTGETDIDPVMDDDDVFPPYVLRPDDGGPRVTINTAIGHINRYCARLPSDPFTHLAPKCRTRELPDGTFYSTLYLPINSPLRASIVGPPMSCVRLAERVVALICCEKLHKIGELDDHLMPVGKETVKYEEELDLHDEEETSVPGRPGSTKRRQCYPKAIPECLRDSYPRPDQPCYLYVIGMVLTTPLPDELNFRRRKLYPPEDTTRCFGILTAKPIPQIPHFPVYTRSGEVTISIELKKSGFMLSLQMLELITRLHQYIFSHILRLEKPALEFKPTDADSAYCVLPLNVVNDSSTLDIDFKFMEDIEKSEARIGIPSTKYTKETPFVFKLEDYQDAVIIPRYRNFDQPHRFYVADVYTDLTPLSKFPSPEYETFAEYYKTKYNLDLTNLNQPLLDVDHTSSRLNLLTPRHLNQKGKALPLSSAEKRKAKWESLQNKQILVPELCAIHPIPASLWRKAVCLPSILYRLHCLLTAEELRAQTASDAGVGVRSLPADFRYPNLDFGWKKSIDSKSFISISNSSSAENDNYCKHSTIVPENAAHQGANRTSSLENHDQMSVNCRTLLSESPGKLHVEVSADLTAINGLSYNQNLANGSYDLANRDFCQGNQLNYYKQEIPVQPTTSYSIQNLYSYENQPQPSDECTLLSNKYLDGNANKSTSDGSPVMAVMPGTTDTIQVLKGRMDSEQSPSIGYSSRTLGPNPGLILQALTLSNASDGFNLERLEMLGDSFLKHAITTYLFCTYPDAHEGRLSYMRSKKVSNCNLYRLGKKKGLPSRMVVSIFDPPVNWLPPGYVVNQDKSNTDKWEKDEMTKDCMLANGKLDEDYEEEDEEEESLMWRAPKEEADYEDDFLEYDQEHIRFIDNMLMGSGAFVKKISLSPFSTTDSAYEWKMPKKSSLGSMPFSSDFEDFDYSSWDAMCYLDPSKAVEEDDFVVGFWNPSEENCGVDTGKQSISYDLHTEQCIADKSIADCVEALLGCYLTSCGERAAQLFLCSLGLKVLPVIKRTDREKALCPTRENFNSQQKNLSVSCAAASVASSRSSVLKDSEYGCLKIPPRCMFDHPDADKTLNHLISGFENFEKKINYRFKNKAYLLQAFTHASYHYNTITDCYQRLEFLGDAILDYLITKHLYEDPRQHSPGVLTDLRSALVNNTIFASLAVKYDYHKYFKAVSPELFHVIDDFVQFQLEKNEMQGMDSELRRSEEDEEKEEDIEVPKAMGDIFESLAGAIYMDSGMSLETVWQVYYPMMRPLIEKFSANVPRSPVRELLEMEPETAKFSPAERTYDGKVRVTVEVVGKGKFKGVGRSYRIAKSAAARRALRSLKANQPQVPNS
* hit, by the source's call.

SMILES	Dicer processing
CC(C)c1nnc(NC(=O)Nc2ccccc2)s1	1.32
O=C(CN1C2=NCCN2c2ccccc21)c1ccc(F)cc1	-0.27
O=C(O)CCC(C(=O)O)N1C(=O)c2ccccc2C1=O (centres undefined)	3.19*
O=C(CSc1nc2sc3c(c2c(=O)[nH]1)CCCC3)NCCN1CCOCC1	3.88*
N#CC1=C(SCC(=O)Nc2ccc(Br)cc2)NC(=O)CC1c1cccs1 (centres undefined)	1.09
O=C(Nc1ccc(Cl)c(Cl)c1)c1cccnc1Sc1cccc(C(F)(F)F)c1	-0.6
C=CCOc1ccc2c(=O)c(-c3ccc(OC)c(OC)c3)c(C(F)(F)F)oc2c1	0.57
CSc1nnc2c(n1)OC(C)=Nc1ccc(Br)cc1-2	1.93
Cc1ccc(OCc2ccccc2)cc1[N+](=O)[O-]	-0.77
Cc1cc(C)nc(Nc2ccccc2O)n1	2.48
CC(=O)c1c(-c2ccccc2)c2cc(Cl)ccc2[nH]c1=O	-0.8
COC(=O)CSC1=C(C#N)C(=O)NC(c2ccc(OC)c(OC)c2)S1 (centres undefined)	1.3
CCN1C(=O)C2(/C(=C(/O)c3ccc(C)cc3)C(=O)C(=O)N2CCCN(C)C)c2ccccc21 (centres undefined)	0.44
Cc1ccc(S(=O)(=O)N2CCCN(S(=O)(=O)c3ccc(C)c(C)c3C)CC2)c(C)c1C	-0.83
Cc1cc(C)c2c(n1)sc1c(=O)n(/N=C/c3ccccc3)c(C)nc12	-0.57
Cc1ccc(S(=O)(=O)NC(=O)N2CCCN(C(=O)OC(C)(C)C)CC2)cc1	-1.41
CCC(NC1CCS(=O)(=O)C1)C(=O)O (centres undefined)	2
CN(C)c1cc(NC(=O)CN2CCOCC2)c2ccccc2n1	0.33
CCOC(=O)c1ccc2nc(NC(=O)c3ccc(F)c(Cl)c3)sc2c1	1.54
COc1ccc(N=C(NO)c2ccccc2)cc1Cl	3.11*
C=CCc1c(C)nc(SC)nc1Nc1ccc(C(=O)OCC)cc1	-0.05
COc1cc(NC(=O)Nc2ccc(Cl)cc2)c(-n2c(C)ccc2C)cc1OC	1.57
CCOc1ccc(/C=C/c2nc(-c3ccc(OC)c(OC)c3)no2)cc1OCC	5.15*
N#Cc1c(-c2ccc(Cl)cc2)[nH]c(SCc2ccccc2)nc1=S	3.55*
CCSCCOC(=O)C1=C(C)NC2=C(C(=O)CCC2)C1c1ccc(OC)c(Br)c1 (centres undefined)	2.2
SMILES	Dicer processing
CC1(C)OC(=O)C(=CNc2ncccn2)C(=O)O1	0.04
Cc1ccc2oc(=O)n(Cc3ccccc3OC(C)C)c2c1	5.1*
O=C1CCCc2nc(N3CCCCC3)nc(Nc3ccccc3)c21	0.83
Cc1cc(=O)[nH]c(Nc2ccccc2)n1	0.84
Cc1ccc(/C=N/Nc2ncnc3sc(-c4ccccc4)cc23)o1	3.83*
Cc1ccc(S(=O)(=O)c2nc(-c3cccs3)oc2N2CCC(C)CC2)cc1	-2.86
COc1ccc(Oc2coc3cc(OC(C)=O)ccc3c2=O)cc1	4.88
CCCc1ccc(C(=O)Nc2nc(-c3ccc(C)c(Cl)c3)c(C)s2)cc1	1.64
NNC(=O)c1cn2cc(C(F)(F)F)cc(Cl)c2n1	4.81*
NS(=O)(=O)c1cc(C(=O)O)cc(N2CCCC2)c1Oc1ccccc1	1.62
Cc1cc(C)c(-n2c(SCc3cc(=O)oc4cc(O)ccc34)n[nH]c2=O)c(C)c1	0.6
c1ccc(Oc2cccc(CN3CCN(Cc4ccccn4)CC3)c2)cc1	-0.18
Cn1cnnc1Sc1nc2c(c(=O)n(C)c(=O)n2C)n1Cc1cccc(Cl)c1	1.63
c1ccc(-c2nnc(-c3ccccc3)o2)cc1	1.15
Cc1cccc(NC(c2ccc(F)cc2)c2ccc3cccnc3c2O)n1 (centres undefined)	8.89*
COCCOC(=O)c1c(C)oc2ccc(OC(=O)c3ccco3)cc12	1.28
Cc1ccc(-c2cn3c4ccccc4nc3n2CCN2CCOCC2)cc1	2.2
O=C(OCCCN=C1NS(=O)(=O)c2ccccc21)c1ccccc1	14.7
O=C1CC(n2cnc3ccccc32)C(=O)N1c1ccccc1 (centres undefined)	1.37
Cn1ncc2c(-n3ncc(C(=O)NNC(=O)c4ccco4)c3C(F)(F)F)ncnc21	-0.69
CN1C(=O)CN(C2CCCCC2)C(=O)c2ccccc21	2.52
CC(C)OC(=O)C1C(=O)CC(C)(O)C(C(=O)OC(C)C)C1c1ccc(F)cc1 (centres undefined)	0.25
Cn1c(NCc2ccccc2)nc(-c2cccs2)c(C#N)c1=O	1.43
CCOc1cc(-c2ccccc2)nc(SCc2ccc([N+](=O)[O-])cc2)n1	-1.45
Cn1c(=O)c2c(nc(NCCCO)n2Cc2ccccc2F)n(C)c1=O	0.32
SMILES	Dicer processing
Cc1cc2ncc(-c3ccccc3)nc2cc1C	5.81*
COc1ccc(-c2cc(OC(=O)c3ccc(Cl)cc3)c3c(C)oc(C)c3c(=O)c2)cc1	1.73
COc1cc2c(c(OC)c1OC)C(=O)/C(=C/c1c(F)cccc1Cl)C2	1.05
Cc1ccc(SCc2cc(=O)n3[nH]c(C)c(-c4ccc(F)cc4)c3n2)cc1	2.44
Cc1cccc(OCC(O)Cn2cnc3ccccc32)c1 (centres undefined)	3.73*
CCOc1ccc(/C(O)=C2/C(=O)C(=O)N(CCOC)C23C(=O)N(C)c2ccccc23)cc1 (centres undefined)	4.07*
Cc1c(S(=O)(=O)N2CCCC2c2ccc(F)cc2)cnn1-c1ccccc1 (centres undefined)	-0.78
CC1(C)CC(=O)C2=C(C1)Nc1[nH]c(=O)[nH]c(=O)c1C2c1ccc(Br)cc1 (centres undefined)	1.44
CSc1nc(N)nc(N2CCCCC2)n1	-0.03
C#CCN1C(=O)C(O)(CC(=O)c2c(C)cc(C)cc2C)c2ccccc21 (centres undefined)	4.29*
Cn1c(=O)[nH]c(=O)c2c1nc1n2CCN1c1ccccc1	-1.33
CCOc1cc(C(Nc2cc(C)ccn2)c2ccc3cccnc3c2O)ccc1O (centres undefined)	14*
COc1ccc([N+](=O)[O-])c(OC)c1C(=O)Nc1ccccc1C(=O)NCC1CC1	0
O=C(O)[C@@H]1CS[C@H]([C@H](O)[C@@H](O)[C@H](O)CO)N1	-0.7
Cc1ccc(NC(=O)c2sc3nc(-c4ccc(Cl)cc4)nn3c2C)cc1	-0.76
CCc1ccnc(NC(=O)Nc2cc(C)cc(C)c2)c1	-0.56
CC(C)(C)OC(=O)N/N=C\c1cccc2ccccc12	-1.25
COc1ccccc1OCCSc1nc(C)cc(=O)[nH]1	22
O=C(O)C1=C(C(=O)Nc2ccccc2)CCCC1	0.14
S=C(NC1CCCCC1)N1CC2CCC(CC2)C1	-0.01
CCn1ncc(CNC(=O)c2cnn3c(C(F)F)cc(-c4ccc(C)cc4)nc23)c1C	0.29
CC1=C(C#N)C(c2ccccc2F)C2=C(CCCC2=O)N1 (centres undefined)	6.56
CCOC(=O)C1=C(CC)NC2=C(C(=O)CC(C)(C)C2)C1c1ccc(OC)cc1OC (centres undefined)	-0.69
CCOC(=O)CSc1nc(C)c2cc(C)c(C)cc2n1	2.42
CCCCN1Cc2c(n(Cc3ccccc3)c3cc(-c4ccccc4)nn3c2=O)C1=O	-0.1
Cc1ccc2c(c1)CCCN2CC(=O)N(c1ccccc1)C1CCCCC1	1.93
O=C1C(Oc2ccccc2)C(c2ccc(F)cc2)N1Cc1ccc2c(c1)OCO2 (centres undefined)	2.96
O=S(=O)(CCS(=O)(=O)c1cccs1)c1ccc(Cl)cc1	-0.66
Cc1n[nH]c(C)c1NC(=O)c1cc2c(C)nn(-c3ccccc3)c2s1	0.95
O=C(O)c1ccc2c3c(ccc(C(=O)O)c13)C(=O)NC2=O	-0.16

From PubChem BioAssay
